Source: the supplement of paper PMC6555819

The sequences below were run on VDR:RXRa (NR concentration 270 nM, RXRa partner concentration 90 nM) (assay: PBM binding z-score (relative to random genomic background probes); higher = stronger binding; sequences stand for … in GC…GCGATTGACAGCGTAGAATGAAGG).
Description: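 Protein-binding microarray (Agilent 4x180K custom design, double-stranded 60-nt probes: 5' GC cap, 34-nt variable region, 24-nt constant primer region; full probe sequence given). Purified or IVT nuclear receptor:RXRα heterodimers (3:1 NR:RXRα, mostly 270:90 nM) or homodimers were incubated for 1 h in PBS with 2% milk and no ligand, then detected with Alexa488 antibodies. Fluorescence from o1-orientation probes (~5 replicates averaged) was converted to z-scores against 500 random hg19 background probes. Variable regions are seed direct-repeat (DR0–DR5) sites, all their single-nucleotide variants and half-site ablations.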
For CAAACTAGGTCACCCGAAGGTCAAAGTCCGCATG, the PBM binding z-score was 5.75. With ACTAGCAGGCCAAGGGTCACTCCAGATTAGTCCG the PBM binding z-score was 2.32. CGAACTAGATCAGAACAGGACAGTGAAGGATGAT showed a PBM binding z-score of -0.438. For ACAGACGGGTGAGTGAAGGTAACTCAGCTGGACG, the PBM binding z-score was -0.422. GCTTACGGGTCAAAGGTGATAGCATGAATAGAAT showed a PBM binding z-score of 4.42. TCTGCTAGGTCAGTTGGTCAGCTTACGAGCTGCC was tested, and the PBM binding z-score was 0.0848. With TCGAGTAGGTTACCAATGGGGCATTAAGCTTTCT the PBM binding z-score was 0.0667. Work on CAAACTAGGTCACGAAAGCTCAAAGTCGAATGAC yielded a PBM binding z-score of 2.37. With GCTATTAGTTGAAAGGGCAACCGGATGATTCTCG the PBM binding z-score was 0.47. In the case of AATACAGGGTCATCGTAGGCCAGCGTACGCACAG, the PBM binding z-score is reported as 5.21. For GCTTACGGGTCAAAGGCTATAGCATGAATAGAAT, the PBM binding z-score was 3.47. Sequence CCTTACGGGTCACGAGGTTTTAGCACGACGAGCG has a PBM binding z-score of 5.64. Work on CCTACTGGGCCAAAAAGGGCATTGATGCCGATAA yielded a PBM binding z-score of 1.01. AGGATGAGGTTATACGTAGATCAGGGAAGAAAGT was tested, and the PBM binding z-score was 1.66. For CAAACTAGGTCAAACGTCAAAGTCGAGCCAACCA, the PBM binding z-score was 2.41. With CCGACTGGGGCAGAAAGGTTACCATTCCATCCGG the PBM binding z-score was 0.567. GCGACTGGGGCAAAGCAGGTCACCATAAGGTTGG showed a PBM binding z-score of 2.52. Sequence CCGACTGGGGCAAAGGTTACCAGACTCAGTACGA has a PBM binding z-score of 1.64. GCAGATAGGTAATACAAGGTGAAAGTCCGATTGT showed a PBM binding z-score of 0.13. In the case of CAAACTAGGTCACGTAAGGTCAAAGTCGAATGAC, the PBM binding z-score is reported as 7.01. Sequence ACTAGCAGGCCAAGTGTCACTCAAGATTAGTCCG has a PBM binding z-score of -0.322. For GGAACGAGGGCAAAGTTGAGAGCATCTGTCGACG, the PBM binding z-score was 1.55. CCTACTGGGCCATCAGGTAATTGATATCAACGTT was tested, and the PBM binding z-score was -0.176. TTACCAAGGTGAAGGTCGATGATCCCTCTGTAGA showed a PBM binding z-score of 0.54. Sequence TCTACTAGGTCAGTTGGTCAGCTAACGAGCTGCC has a PBM binding z-score of 0.701. Work on CAAACTAGGTCAACGGTCAAAGTCGAGCCAACCA yielded a PBM binding z-score of 2.71. GTTAGCAGGCCATTTGGGTCACTCAATGACGGGC was tested, and the PBM binding z-score was 0.985. For GCGACTAGGGCATCAGCAGGTTACCATAACTTAA, the PBM binding z-score was -0.295. For ATCACTAGGTAAAAGTTCAGTGAATCCCGAGGAT, the PBM binding z-score was 1.34. ATATGTAGGTTACAGCCGGGTCATTCAGGCTATG gave a PBM binding z-score of 4.1. With CCTGCTAGGTCAGTGGTCAGCTAAAGCAGCTCGC the PBM binding z-score was -0.183. For TAGCCTAGGTCATGGGTCAGTATACCACGCGAAC, the PBM binding z-score was 3.31. GCGACTGGGGCTTCAGCAGGTTACCATAACTTAA was tested, and the PBM binding z-score was -0.361. Sequence GCGACTGCGGCAAAGCAGGTTACCATAAGGTTGG has a PBM binding z-score of -0.392. TCGAGTAGGTTAGTCGGGACATTCAGCCAACATA gave a PBM binding z-score of 1.19. TCATATAGGTAAACAGCTGAAAGTCCGTAAGTTA was tested, and the PBM binding z-score was 1.06. CAAACTAGGTCACGAAAAGTCAAAGTCGAATGAC gave a PBM binding z-score of 2.71. Work on TCTTGTAAATCAACAGGAGGTTAAGAAAGATCGA yielded a PBM binding z-score of 1.16. Sequence CAAACTAGGTCAACGTCAAAGTCGGTTTGTGCCA has a PBM binding z-score of 1.83. In the case of TCTAGTTGGTCACGGAGGTCTCACACGACGGGTA, the PBM binding z-score is reported as 1.65.
